The text below walks through data of article PMC10668032, “Altered binding affinity of SIX1-Q177R correlates with enhanced WNT5A and WNT pathway effector expression in Wilms tumor”.

Whole data set: some 33,000 sequences, median “e-score” near -0.05, cut for the highest 2% near 0.38. What follows is part of a selection rich in the highest values, with near analogues and random picks from the rest.

The assay addresses T1, SIX1-Q177R homeodomain (human, UniProt Q15475 108-198, Q177R).
T1 sequence: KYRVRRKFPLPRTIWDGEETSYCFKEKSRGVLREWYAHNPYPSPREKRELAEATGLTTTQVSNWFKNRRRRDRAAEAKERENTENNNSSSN
The assay is described as follows: universal protein binding microarray; Universal all-10-mer PBM (8x60K, AMADID 030236), 300 nM GST-tagged protein, Alexa Fluor 488 anti-GST; buffer, salt, pH and temperature not stated (as in Berger); high values mean tight binding. The conditions noted are these: protein: ivt; tags: N-terminal GST; dsDNA, one strand shown. In short, it runs like this:
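Duplicate protein binding microarrays (universal 'all 10-mer', 8×60K format) were incubated with GST-tagged homeodomains at 300 nM final concentration. Binding was quantified as 8-mer E-scores with the Universal PBM Analysis Suite.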
With ATGTCGTG, the binding signal was 0.222 ± 0.0295 E-score.
The result for AGCGGGTG reads 0.333 ± 0.0119 E-score; that for ACCGCGTG, 0.246 ± 0.00416 E-score.
The result for GGGTTATA reads 0.2303 ± 0.000672 E-score.
As for CGAACACA, the figure is 0.215 ± 0.0469 E-score; as for AGTCGCGA, 0.189 ± 0.03 E-score.
TACACGTA: the binding signal came out at 0.355 ± 0.0208 E-score.
CTACACAG: the binding signal came to 0.161 ± 0.084 E-score.
The result for ACCCTCGT reads 0.1905 ± 0.000806 E-score; that for AGGTGGTG, 0.287 ± 0.0143 E-score; that for AGCACCGC, 0.288 ± 0.023 E-score.
As for ACCTGGGA, the figure is 0.186 ± 0.00272 E-score; as for AGGTGTAT, 0.441 ± 0.0169 E-score; as for GGGGTCAA, 0.253 ± 0.0228 E-score.
The result for CAGCCGAC reads 0.196 ± 0.0242 E-score; that for CGGTATCC, 0.325 ± 0.00938 E-score.
Consider GTGCGTGA, for which the binding signal came to 0.163 ± 0.0169 E-score.
On to GGGATACA, for which the binding signal came out at 0.234 ± 0.00449 E-score.
Regarding CACAGCTA, the binding signal was found to be 0.177 ± 0.0139 E-score.
The result for AGGGCGTG reads 0.169 ± 0.0301 E-score; that for ATTCCGTG, 0.2 ± 0.0598 E-score; that for CCGTGTAC, 0.4382 ± 0.00199 E-score.
In the case of AGTCGGTG, the binding signal was found to be 0.297 ± 0.0328 E-score.
As for GTACAACA, the figure is 0.2 ± 0.0164 E-score.
The result for CAACCCCA reads 0.173 ± 0.00554 E-score; that for ATACCGCA, 0.179 ± 0.00528 E-score.
The result for AACACGAG reads 0.361 ± 0.00448 E-score; that for CCATACCC, 0.218 ± 0.00536 E-score; that for GTACTCCA, 0.178 ± 0.0308 E-score.
CGAAACCC: the binding signal was 0.16 ± 0.0514 E-score.
As to CGACCCCA, the binding signal worked out at 0.233 ± 0.0324 E-score.
As for ACCGGGTA, the figure is 0.212 ± 0.00998 E-score; as for CAATGGTG, 0.299 E-score; as for CACCGCAC, 0.333 ± 0.0118 E-score.
As for AGCACCCG, the figure is 0.262 ± 0.00343 E-score; as for AATCGTGT, 0.369 ± 0.0106 E-score.
The result for GGATCATA reads 0.184 ± 0.0113 E-score; that for ACACTTCG, 0.327 ± 0.0333 E-score.
For the sequence CACGATGC, the binding signal stood at 0.182 ± 0.0345 E-score.
As for CACCTATA, the figure is 0.301 ± 0.00719 E-score; as for ATAATACA, 0.166 ± 0.023 E-score; as for CACCCCCA, 0.368 ± 0.0341 E-score.
The result for CAACCCCC reads 0.242 ± 0.0559 E-score; that for GTCTCATA, 0.179 ± 0.0328 E-score.
Take CCCGCCCG: the binding signal was determined as 0.233 ± 0.0272 E-score.
The result for ATGGGTGC reads 0.154 ± 0.0381 E-score; that for CTGTGTAC, 0.229 ± 0.0232 E-score.
As for AACACGTT, the figure is 0.272 ± 0.0421 E-score; as for ATTACACG, 0.435 ± 0.0178 E-score.
On to CACCATCC, for which the binding signal came to 0.252 ± 0.00467 E-score.
Turning to GGGGTGTA, the binding signal was found to be 0.4856 ± 0.000757 E-score.
In the case of GACACGGA, the binding signal came to 0.418 ± 0.0309 E-score.
The result for ACAGTGTA reads 0.381 ± 0.0259 E-score; that for CAACACTG, 0.323 ± 0.00702 E-score.
CACCCACC: the binding signal was 0.252 ± 0.0101 E-score.
The result for AGCACACC reads 0.38 ± 0.026 E-score; that for ACGTAGTG, 0.23 ± 0.0205 E-score.
With GGTGTATA, the binding signal came out at 0.458 ± 0.0157 E-score.
As for AGGTGCGG, the figure is 0.187 ± 0.0153 E-score; as for ATACGGGG, 0.171 ± 0.0145 E-score; as for CCAGGATC, 0.193 ± 0.0154 E-score.
CACAACAA: the binding signal is 0.168 ± 0.00449 E-score.
On to CGCACGAC, for which the binding signal stood at 0.187 ± 0.0218 E-score.
TACACACA: the binding signal amounted to 0.259 ± 0.0395 E-score.
As for CACCCCTG, the figure is 0.351 ± 0.0108 E-score; as for ACATACCC, 0.17 ± 0.00441 E-score.
As for ATACCCGC, the figure is 0.266 ± 0.0158 E-score; as for CCCCCGCA, 0.218 ± 0.0293 E-score; as for CAACACAC, 0.342 ± 0.0337 E-score.
As for GGAGTGTA, the figure is 0.417 ± 0.0148 E-score; as for GGAAACAC, 0.374 ± 0.004 E-score; as for CACGGCTG, 0.201 ± 0.0155 E-score.
AAGGTATC: the binding signal was 0.251 ± 0.0701 E-score.
The result for ACCCCAAA reads 0.205 ± 0.0372 E-score; that for TCGGCACA, 0.217 ± 0.0118 E-score.
Turning to GTGTAAAC, the binding signal amounted to 0.445 ± 0.018 E-score.
The result for ACACCTGC reads 0.4582 ± 0.00372 E-score.
In the case of CACCATAA, the binding signal came to 0.303 ± 0.015 E-score.
The result for GCACCACA reads 0.154 ± 0.00776 E-score.
The result for CCCAGGTA reads 0.203 ± 0.0198 E-score; that for ATTTACAC, 0.451 ± 0.0245 E-score.
For ACACCCGA, the binding signal came to 0.457 ± 0.00947 E-score.
Regarding CTCGCCCC, the binding signal was determined as 0.173 ± 0.0101 E-score.
As for ACTAGGGA, the figure is 0.18 ± 0.018 E-score.
As for AGATGGAG, the figure is 0.181 ± 0.00463 E-score; as for TCTACACA, 0.194 ± 0.0545 E-score.
